# According to the supplement of paper PMC6555819:
# How the values were obtained:
# Test in all cases: PBM binding z-score (relative to random genomic background probes); higher = stronger binding; sequences stand for … in GC…GCGATTGACAGCGTAGAATGAAGG
# [1] = tested on: FXR:RXRa (NR concentration 270 nM, RXRa partner concentration 90 nM)
# Outline: (§1)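 The probes on custom Agilent 4×180K protein-binding microarrays were double-stranded, with 34-nt variable regions bearing direct-repeat seeds, single-nucleotide variants, half-site ablations and random human genomic background sequences. Incubation lasted 1 h with ligand-free nuclear receptor dimers in PBS pH 7.4, 2% milk, 0.02% Triton X-100, 1 mM DTT, 0.2 mg/mL BSA and 0.4 mg/ml salmon testes DNA. Antibodies against each partner (one per run) detected bound dimers, and fluorescence scans were regression-normalized. Binding z-scores take the random background probes as reference.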
# [2] = tested on: LXRa:RXRa (NR concentration 270 nM, RXRa partner concentration 90 nM)
# Outline: as §1
# [3] = tested on: LXRa homodimer (NR concentration 270 nM)
# Outline: as §1
# [4] = tested on: LXRb:RXRa (NR concentration 270 nM, RXRa partner concentration 90 nM)
# Outline: as §1
# [5] = tested on: LXRb homodimer (NR concentration 270 nM)
# Outline: as §1
# [6] = tested on: PPARa:RXRa (NR concentration 270 nM, RXRa partner concentration 90 nM)
# Outline: as §1
# [7] = tested on: PPARg:RXRa (NR concentration 180 nM, RXRa partner concentration 90 nM)
# Outline: as §1
# [8] = tested on: PPARg:RXRa 270nM:90nM, anti-RXR (NR concentration 270 nM, RXRa partner concentration 90 nM)
# Outline: as §1
# [9] = tested on: PPARg:RXRa 30nM:10nM, anti-RXR (NR concentration 30 nM, RXRa partner concentration 10 nM)
# Outline: as §1
# [10] = tested on: PPARg:RXRa 90nM:30nM, anti-RXR (NR concentration 90 nM, RXRa partner concentration 30 nM)
# Outline: as §1
# [11] = tested on: PPARg:RXRa DBDmut IVT, anti-RXR (DBD mutation: RXRa K156A/R161A, NR concentration 270 nM, RXRa partner concentration 90 nM)
# Outline: as §1
# [12] = tested on: PPARg:RXRa IVT, anti-PPARg (NR concentration 270 nM, RXRa partner concentration 90 nM)
# Outline: as §1
# [13] = tested on: PPARg DBDmut:RXRa IVT, anti-PPARg (DBD mutation: PPARg1 K132A/R137A, NR concentration 270 nM, RXRa partner concentration 90 nM)
# Outline: as §1
# [14] = tested on: PPARg DBDmut IVT, anti-PPARg (DBD mutation: PPARg1 K132A/R137A, NR concentration 270 nM)
# Outline: as §1
# [15] = tested on: PPARg homodimer (NR concentration 180 nM)
# Outline: as §1
# [16] = tested on: PXR:RXRa (NR concentration 270 nM, RXRa partner concentration 90 nM)
# Outline: as §1
# [17] = tested on: PXR homodimer (NR concentration 270 nM)
# Outline: as §1
# [18] = tested on: RARa:RXR (NR concentration 270 nM, RXRa partner concentration 90 nM)
# Outline: as §1
# [19] = tested on: RARa homodimer (NR concentration 270 nM)
# Outline: as §1
# [20] = tested on: RARb:RXRa (NR concentration 270 nM, RXRa partner concentration 90 nM)
# Outline: as §1
Sequence,PBM binding z-score [1],PBM binding z-score [2],PBM binding z-score [3],PBM binding z-score [4],PBM binding z-score [5],PBM binding z-score [6],PBM binding z-score [7],PBM binding z-score [8],PBM binding z-score [9],PBM binding z-score [10],PBM binding z-score [11],PBM binding z-score [12],PBM binding z-score [13],PBM binding z-score [14],PBM binding z-score [15],PBM binding z-score [16],PBM binding z-score [17],PBM binding z-score [18],PBM binding z-score [19],PBM binding z-score [20]
CGAACGAGGGCATGAGTTGACAGCAAATGCCGAT,0.601,0.522,-0.133,0.145,-1.11,1.81,1.53,1.54,-0.213,0.897,2.75,2.11,-0.484,-0.439,0.454,0.679,0.0292,0.954,-0.609,2.21
CGCGAAAGGTCGTGCTCAGGTGAGTATACCAAAC,5.65,3.9,0.199,3.55,-0.0921,4.89,3.65,4.46,0.769,2.86,0.794,1.92,0.376,-0.142,2.14,3.61,0.0719,4.63,0.019,4.18
TTTCGGAGGACACGAAAGGTCAGAGCTCGACATC,3.67,4.36,4.05,3.47,0.13,3.77,1.9,2.77,0.718,1.71,0.372,2.08,-0.0451,0.278,4.65,4.29,0.968,4.44,1.88,4.32
ACAGACAGGTGAGTGAAGGTAACTTAGCTGGACG,0.0414,0.0601,-0.497,-0.508,-0.62,-0.0817,0.693,-0.15,-0.0448,-0.0872,0.507,0.549,-0.0823,-0.397,0.206,-0.213,-0.19,0.132,-0.0854,0.486
TAGCCTAGGTCATGCTGGCCAGTATAGTGTCGGC,3.83,3.03,0.0898,1.88,-0.303,3.25,1.99,2.15,0.0868,1.11,1.89,3.11,0.437,-0.89,0.715,1.16,-0.737,2.21,-0.528,3.84
GGGACGAGGGCAAGTTGATAGCAGAGTTTGATGG,1.19,0.762,0.0189,1.18,0.857,1.42,1.09,1.2,0.448,0.913,2.39,2.34,-0.115,0.569,1.21,1.15,0.763,0.688,-0.141,2.91
CCTAGCAGGCCAATCTGGTTCACTCAAGGCTTGA,-0.121,0.131,-0.596,-0.16,-0.887,0.0157,-0.419,-0.488,-0.776,-0.865,1.85,0.21,-1.28,-0.685,-0.281,0.784,-0.545,0.161,-0.882,0.201
